According to PubChem BioAssay (EPA / NIEHS):
Inconclusive results are not listed. Active and inactive are the calls of the source. How the source made its calls, unless noted: active means hit-call score of the fitted dose curve at least 0.9, where 1 is the maximum; inactive means score below 0.9.

What was measured:
[1] = ACEA_ER_80hr: ACEA Biosciences xCELLigence Real-Time Cell Analysis on Estrogen Receptor Agonism for Proliferation (AID 2282667; active means hit-call score of the fitted dose curve at least 0.9, where 1 is the maximum); details: T47D proliferation, impedance (xCELLigence), 80 h
Method in brief: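 Impedance readout (RT-CES) of T47D proliferation at 80 h post-dose; gain of signal vs DMSO baseline. Compounds: 8 conc, 1:4 serial, top 100 uM final, ≤0.5% DMSO; biological duplicate.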

[2] = ATG_CRE_CIS: Attagene CIS-FACTORIAL HepG2 Assay for human cAMP Responsive Element (CRE) binding protein 3 (AID 2282926); details: HepG2 CRE cis-reporter, Attagene multiplexed mRNA; actives raise or lower the signal
Method in brief: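 Endogenous CRE-binding activity in HepG2 is reported through a cis-regulated transfected reporter. Following a day of exposure, mRNA levels are determined by reverse transcription PCR and fluorescent fragment analysis; fits run in both directions versus DMSO.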

[3] = molecular target: CCAAT/enhancer-binding protein beta (Homo sapiens) (UniProt P17676); assay: ATG_C_EBP_CIS: Attagene CIS-FACTORIAL HepG2 Assay for human CCAAT/Enhancer Binding Protein (C/EBP) beta (AID 2282927); details: HepG2 Attagene cis-factorial transcription factor reporter; actives raise or lower the signal
Method in brief: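 HepG2, transient MRTU transfection, 24 h treatment. RT-PCR plus CE fluorescence; DMSO negative control, bidirectional fit.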

[4] = ATG_DR4_LXR_CIS: Attagene CIS-FACTORIAL HepG2 Assay for human Liver X Receptor (LXR), DR4 submotif (AID 2282929); details: HepG2 Attagene DR4 cis-reporter, mRNA transcription; actives raise or lower the signal
Method in brief: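 The endpoint is DR4-element-driven reporter transcripts after 24 h chemical exposure of transfected HepG2 cells. These were measured via RT-PCR and capillary electrophoresis, and gain or loss of signal was fitted relative to DMSO controls.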

[5] = molecular target: Aryl hydrocarbon receptor (Homo sapiens) (UniProt P35869); assay: ATG_Ahr_CIS: Attagene CIS-FACTORIAL HepG2 Assay for human Aryl Hydrocarbon Receptor (Ahr) (AID 2282930); details: HepG2 AhR cis-factorial reporter transcription; actives raise or lower the signal
Method in brief: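 Endogenous factor activity is tracked through cis-promoter reporter units transfected into HepG2 cells. Transcript levels at 24 h are read by fluorescent RT-PCR and capillary electrophoresis, with activity in either direction scored relative to DMSO.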

[6] = ATG_AP_1_CIS: Attagene CIS-FACTORIAL HepG2 Assay for human Activator Protein 1 (AP-1) (AID 2282931); details: HepG2 Attagene cis-factorial AP-1 reporter mRNA; actives raise or lower the signal
Method in brief: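 Readout is reporter transcript level from endogenous transcription factor activity, quantified by RT-PCR with fluorescent primer extension and capillary electrophoresis. Transiently transfected HepG2 cells, 24 h exposure. Curves fitted both directions versus DMSO.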

[7] = ATG_AP_2_CIS: Attagene CIS-FACTORIAL HepG2 Assay for human Activator Protein 2 (AP-2) (AID 2282932); details: HepG2 AP-2 cis-reporter, Attagene transcription factor profiling; actives raise or lower the signal
Method in brief: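 HepG2 cells transiently transfected with cis-element reporter units and exposed for 24 h. Reporter mRNA measured by RT-PCR, FAM labelling, HpaI digestion and capillary electrophoresis. Changes in either direction fitted relative to DMSO.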

[8] = ATG_BRE_CIS: Attagene CIS-FACTORIAL HepG2 Assay for human Bone Morphogenetic Protein (BMP) Response Element (BRE) (AID 2282933); details: HepG2 BMP response element reporter, Attagene transcription factor profiling; actives raise or lower the signal
Method in brief: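 Endogenous transcription factor activity at a BMP response element was monitored in transfected HepG2 cells 24 h after dosing. Fluorescent RT-PCR products were resolved by capillary electrophoresis, and activity was fitted in both directions versus DMSO.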

[9] = molecular target: Retinoic acid receptor alpha (Homo sapiens) (UniProt P10276); assay: ATG_DR5_RAR_CIS: Attagene CIS-FACTORIAL HepG2 Assay for human Retinoic Acid Receptor Alpha (RARE), DR5 submotif (AID 2282934); details: HepG2 Attagene cis-factorial RARE DR5 reporter, mRNA; actives raise or lower the signal
Method in brief: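 After 24 h of chemical exposure, transiently transfected HepG2 cells were lysed for total RNA; the DR5-regulated reporter transcript was quantified via RT-PCR and capillary electrophoresis, with activity fitted bidirectionally against DMSO.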

[10] = molecular target: Transcription factor E2F1 (Homo sapiens) (UniProt Q01094); assay: ATG_E2F_CIS: Attagene CIS-FACTORIAL HepG2 Assay for human E2F Transcription Factor 1 (AID 2282935); details: HepG2 Attagene cis-reporter, E2F reporter RNA transcripts; actives raise or lower the signal
Method in brief: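 Endogenous E2F1 activity read through cis-promoter reporter units transfected into HepG2. After 24 h compound treatment, reporter mRNA measured by RT-PCR, HpaI digestion and capillary electrophoresis. Bidirectional fit versus DMSO.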

[11] = ATG_E_Box_CIS: Attagene CIS-FACTORIAL HepG2 Assay for human Enhancer Box (E-box) (AID 2282936); details: HepG2 E-box cis-reporter transcription, actives raise or lower the signal
Method in brief: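 HepG2 cells transiently transfected with multiplexed cis-element reporter units, dosed 24 h; reporter mRNA quantified by RT-PCR, 6-FAM labelling, HpaI digestion and capillary electrophoresis. E-box (USF1) signal fitted bidirectionally vs DMSO.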

[12] = ATG_M_61_CIS: Attagene CIS-FACTORIAL HepG2 Assay for M61 Transcription Factor (Internal Marker) (AID 2282937); details: HepG2 Attagene CIS-FACTORIAL M61 internal marker reporter; actives raise or lower the signal
Method in brief: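 Readout is reporter mRNA by RT-PCR, fluorescent primer extension and capillary electrophoresis, with gain or loss fitted relative to DMSO. Transfected HepG2 cells carrying endogenous-TF-driven cis reporters were exposed to chemicals for 24 hours.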

[13] = ATG_EGR_CIS: Attagene CIS-FACTORIAL HepG2 Assay for human Early Growth Response 1 (EGR1) (AID 2282938); details: HepG2 Attagene CIS-FACTORIAL EGR reporter mRNA; actives raise or lower the signal
Method in brief: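 After 24 h compound exposure, RNA from reporter-transfected HepG2 cells was reverse-transcribed, PCR-amplified, fluorescently labelled and resolved by capillary electrophoresis. EGR1 reporter transcript changes, up or down, were fitted against DMSO, reflecting endogenous transcription-factor activity.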

[14] = ATG_M_19_CIS: Attagene CIS-FACTORIAL HepG2 Assay for M19 Transcription Factor (Internal Marker) (AID 2282939); details: HepG2 Attagene CIS-FACTORIAL M19 internal marker reporter; actives raise or lower the signal
Method in brief: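 Background-control endpoint from a multiplexed HepG2 reporter panel. Cells carrying cis-regulated reporter constructs are treated 24 h, then reporter transcripts are amplified, fluorescently labelled and sized by capillary electrophoresis. DMSO defines baseline.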

[15] = ATG_ERE_CIS: Attagene CIS-FACTORIAL HepG2 Assay for Estrogen Response Element (ERE) (AID 2282940); details: HepG2 ERE cis-reporter, Attagene RNA transcript; actives raise or lower the signal
Method in brief: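 Cells used were human hepatoma HepG2, transfected with multiple reporter transcription units under cis-regulatory promoters. Reporter mRNA, read 24 h post-dosing via fluorescent RT-PCR products on capillary electrophoresis, was fitted bidirectionally relative to DMSO.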

[16] = ATG_Ets_CIS: Attagene CIS-FACTORIAL HepG2 Assay for human Erythroblast Transformation Specific (ETS) (AID 2282941); details: HepG2 ETS cis-reporter transcription, actives raise or lower the signal
Method in brief: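 After transient cis-reporter transfection, HepG2 cells receive test chemical for 24 h. Reporter mRNA levels, measured by RT-PCR and capillary electrophoresis fluorescence, are analysed bidirectionally relative to the DMSO baseline.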

[17] = ATG_FoxO_CIS: Attagene CIS-FACTORIAL HepG2 Assay for human Forkhead box O (FoxO) (AID 2282943); details: HepG2 Attagene cis-reporter, FoxO element, mRNA; actives raise or lower the signal
Method in brief: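 Transfected HepG2 reporter cells exposed to test chemical for 24 h; reporter RNA measured by reverse transcription, PCR and fluorescent capillary electrophoresis; curves fitted for increases and decreases against DMSO.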

[18] = ATG_GATA_CIS: Attagene CIS-FACTORIAL HepG2 Assay for human GATA Binding Protein (AID 2282944); details: HepG2 GATA cis-element reporter, Attagene multiplex mRNA; actives raise or lower the signal
Method in brief: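 Endogenous transcription factor activity was captured through cis-promoter-driven reporters in transfected HepG2 cells. After 24 h exposure, reporter transcripts were quantified by RT-PCR with fluorescent capillary electrophoresis, and responses fitted both directions against DMSO.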

[19] = ATG_CMV_CIS: Attagene CIS-FACTORIAL HepG2 Assay for human CMV (Internal Marker) (AID 2282928); details: HepG2 CMV promoter reporter, transcription factor profiling; actives raise or lower the signal;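 further: endpoint acts as a background internal control marker rather than a target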
Method in brief: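 Cell system: HepG2, transiently transfected multiple reporter units under cis promoters. Exposure: 24 h. Detection: RT-PCR, FAM labeling, HpaI digestion, capillary electrophoresis. Analysis: bidirectional, DMSO baseline.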

[20] = molecular target: Hepatocyte nuclear factor 3-beta (Homo sapiens) (UniProt Q9Y261); assay: ATG_FoxA2_CIS: Attagene CIS-FACTORIAL HepG2 Assay for human Forkhead box A2 (FOXA2) (AID 2282942); details: HepG2 cis-reporter transcription factor activity, 24 h; actives raise or lower the signal
Method in brief: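 Endogenous transcription factor activity is captured via cis-element-driven reporter transcripts in transfected HepG2. Total RNA taken at 24 h post-dosing; labelled RT-PCR products resolved by capillary electrophoresis. Gain or loss fitted versus DMSO.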

Measured: AC50

Chain of Aryl hydrocarbon receptor (Homo sapiens) (P35869 whole entry, looked up): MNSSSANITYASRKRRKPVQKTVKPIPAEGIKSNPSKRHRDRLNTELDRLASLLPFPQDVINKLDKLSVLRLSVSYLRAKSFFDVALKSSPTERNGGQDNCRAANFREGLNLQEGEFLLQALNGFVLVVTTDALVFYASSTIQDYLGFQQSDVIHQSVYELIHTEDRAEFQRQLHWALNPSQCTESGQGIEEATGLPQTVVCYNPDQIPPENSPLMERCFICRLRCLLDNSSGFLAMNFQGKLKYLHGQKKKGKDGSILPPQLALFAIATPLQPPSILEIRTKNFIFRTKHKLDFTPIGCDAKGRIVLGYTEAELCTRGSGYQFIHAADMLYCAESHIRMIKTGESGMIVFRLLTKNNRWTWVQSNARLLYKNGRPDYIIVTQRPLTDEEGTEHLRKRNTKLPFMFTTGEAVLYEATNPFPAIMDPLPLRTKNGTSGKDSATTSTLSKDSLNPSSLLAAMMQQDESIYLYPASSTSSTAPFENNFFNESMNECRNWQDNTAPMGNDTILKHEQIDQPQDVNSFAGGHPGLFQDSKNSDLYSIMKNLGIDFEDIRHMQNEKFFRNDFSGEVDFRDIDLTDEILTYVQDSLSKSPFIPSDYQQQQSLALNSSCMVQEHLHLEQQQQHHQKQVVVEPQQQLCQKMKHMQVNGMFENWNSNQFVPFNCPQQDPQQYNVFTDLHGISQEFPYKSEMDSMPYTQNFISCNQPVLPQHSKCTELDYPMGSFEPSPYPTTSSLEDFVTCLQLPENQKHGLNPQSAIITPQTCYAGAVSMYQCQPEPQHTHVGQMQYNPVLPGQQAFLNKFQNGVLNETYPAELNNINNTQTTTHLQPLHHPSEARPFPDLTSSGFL
Chain of CCAAT/enhancer-binding protein beta (Homo sapiens) (P17676 whole entry, looked up): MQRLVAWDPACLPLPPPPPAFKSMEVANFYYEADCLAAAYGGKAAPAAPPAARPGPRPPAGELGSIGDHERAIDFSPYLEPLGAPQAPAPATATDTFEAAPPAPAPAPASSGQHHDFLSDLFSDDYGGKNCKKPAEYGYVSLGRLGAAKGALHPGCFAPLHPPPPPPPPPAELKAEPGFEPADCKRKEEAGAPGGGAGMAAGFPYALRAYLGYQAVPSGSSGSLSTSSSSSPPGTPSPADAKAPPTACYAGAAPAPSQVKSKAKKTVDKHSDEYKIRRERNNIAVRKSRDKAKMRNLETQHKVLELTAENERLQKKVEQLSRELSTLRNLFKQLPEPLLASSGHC
Chain of Transcription factor E2F1 (Homo sapiens) (Q01094 whole entry, looked up): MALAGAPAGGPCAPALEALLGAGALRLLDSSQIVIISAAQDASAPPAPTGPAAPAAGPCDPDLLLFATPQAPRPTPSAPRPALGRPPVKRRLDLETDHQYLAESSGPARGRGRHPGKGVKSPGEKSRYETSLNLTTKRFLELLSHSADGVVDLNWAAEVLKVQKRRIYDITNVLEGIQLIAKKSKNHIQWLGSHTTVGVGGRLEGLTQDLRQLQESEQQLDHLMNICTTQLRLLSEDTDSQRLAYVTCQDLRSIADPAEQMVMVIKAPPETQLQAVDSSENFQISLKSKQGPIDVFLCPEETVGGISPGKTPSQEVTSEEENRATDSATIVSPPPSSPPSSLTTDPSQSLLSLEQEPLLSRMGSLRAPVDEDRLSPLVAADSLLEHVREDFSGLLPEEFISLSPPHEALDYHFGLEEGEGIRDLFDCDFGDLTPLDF
Chain of Retinoic acid receptor alpha (Homo sapiens) (P10276 whole entry, looked up): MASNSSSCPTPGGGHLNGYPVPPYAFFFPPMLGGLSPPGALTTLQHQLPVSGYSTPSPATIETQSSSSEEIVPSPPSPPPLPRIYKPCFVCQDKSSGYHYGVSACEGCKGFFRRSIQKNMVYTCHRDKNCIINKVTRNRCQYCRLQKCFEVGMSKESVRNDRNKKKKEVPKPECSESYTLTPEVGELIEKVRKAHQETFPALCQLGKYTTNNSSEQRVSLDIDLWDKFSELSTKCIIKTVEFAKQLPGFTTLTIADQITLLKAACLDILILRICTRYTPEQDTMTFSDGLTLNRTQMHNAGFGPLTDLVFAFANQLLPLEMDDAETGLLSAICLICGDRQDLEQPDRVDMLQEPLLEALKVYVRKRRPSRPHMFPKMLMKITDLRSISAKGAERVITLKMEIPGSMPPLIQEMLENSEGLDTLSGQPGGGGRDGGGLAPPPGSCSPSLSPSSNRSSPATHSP
Chain of Hepatocyte nuclear factor 3-beta (Homo sapiens) (Q9Y261 whole entry, looked up): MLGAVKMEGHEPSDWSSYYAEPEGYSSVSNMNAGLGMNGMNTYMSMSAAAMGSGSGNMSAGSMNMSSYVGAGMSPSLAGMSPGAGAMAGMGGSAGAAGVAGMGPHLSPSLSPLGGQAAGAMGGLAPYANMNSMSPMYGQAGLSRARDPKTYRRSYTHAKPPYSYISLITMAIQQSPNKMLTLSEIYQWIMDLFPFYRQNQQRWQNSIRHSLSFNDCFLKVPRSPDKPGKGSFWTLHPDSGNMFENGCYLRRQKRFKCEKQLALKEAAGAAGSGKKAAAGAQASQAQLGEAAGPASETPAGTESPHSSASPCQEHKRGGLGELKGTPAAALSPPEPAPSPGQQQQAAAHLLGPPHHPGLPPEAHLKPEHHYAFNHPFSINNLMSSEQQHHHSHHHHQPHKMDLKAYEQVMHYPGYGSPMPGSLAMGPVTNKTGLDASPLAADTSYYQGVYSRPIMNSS

COc1cc(C)ccc1O
not listed: [19] | [20]
inactive: all other assays above

CCN1CN(CC)CN(CC)C1
active: [3] 175 µM | [19] 140 µM | [4] 139 µM | [16] 175 µM
not listed: [2] | [7] | [18] | [20]
inactive: all other assays above

CC1=CCC(C(C)C)C=C1 (centres undefined)
not listed: [2] | [9]
inactive: all other assays above

CCCCCCCO
not listed: [2] | [12] | [15] | [16]
inactive: all other assays above

CCc1cccc(CC)c1
not listed: [2] | [14]
inactive: all other assays above

C=CC(C)(O)CC/C=C(\C)CC (centres undefined)
not listed: [2] | [13] | [15]
inactive: all other assays above

COc1ccc(C(=O)/C(Br)=C\C(=O)O)cc1
active: [3] 129 µM | [19] 36 µM | [4] 27.8 µM | [6] 26.4 µM | [13] 68 µM
not listed: [2] | [7] | [12] | [18]
inactive: all other assays above
